For 66 molecules, B-score results are on record in PubChem BioAssay AID602410 (Johns Hopkins Ion Channel Center, 2012).

The whole screen tested about 340,000 compounds, of which about 2,800 (0.82%) were called active.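 Rule for the calls: active = B-score under library mean minus 4 SD, starting fluorescence ratio at most library mean plus 5 SD; inactive = the rest.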 The sample as a whole holds a higher share of actives than the screen did.

The target in this experiment is Potassium channel subfamily K member 3 (Homo sapiens) (UniProt O14649). The experiment in a line: blockers of TASK1 two-pore potassium channel – CHO cells, FluxOR thallium flux, B-score, primary screen (AID 602410).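 For B-score: more negative B-score means stronger inhibition of thallium flux through KCNK3.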 The settings on record: CHO-KCNK3 thallium flux, FluxOR fluorescence, at 10 µM; active compounds read low.
Sequence of Potassium channel subfamily K member 3 (Homo sapiens) (O14649 whole entry, looked up): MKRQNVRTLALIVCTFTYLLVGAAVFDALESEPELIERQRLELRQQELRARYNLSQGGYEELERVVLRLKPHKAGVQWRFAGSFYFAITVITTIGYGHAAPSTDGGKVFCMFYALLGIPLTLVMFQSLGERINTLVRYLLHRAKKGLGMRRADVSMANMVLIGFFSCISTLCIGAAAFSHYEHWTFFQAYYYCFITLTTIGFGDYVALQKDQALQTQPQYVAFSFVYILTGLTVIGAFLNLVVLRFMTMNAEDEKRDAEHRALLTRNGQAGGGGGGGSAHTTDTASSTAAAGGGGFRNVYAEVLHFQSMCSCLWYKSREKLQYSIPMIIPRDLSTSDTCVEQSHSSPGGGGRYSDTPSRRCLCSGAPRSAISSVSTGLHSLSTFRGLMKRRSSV
For the molecule `O=C(CNCCC1=CCCCC1)Nc1ccccc1N1CCCCCC1`, the B-score was -12.6 (active). With `O=C(Cc1ccc(S(=O)(=O)N2CCOCC2)s1)Nc1ccc(Br)c(C(F)(F)F)c1`, the B-score is -9.72 (active). On to `CCOC(=O)[C@@H]1[C@H]2COc3ccc(Br)cc3[C@H]2N2C(=O)N(c3ccc(C)cc3)C(=O)[C@@]12C`, for which the B-score result is “inactive”. Then `O=C(c1cc(-c2cccc(O)c2)on1)N1CCc2ccccc2C1`, with “inactive”. Take `COc1ccc(C(CCNCc2ccccc2F)c2ccc(F)cc2)cc1` (stereo unspecified): the B-score entry was “inactive”. Then `COc1ccc(NC(=O)c2sccc2SCC#N)cc1`, with “inactive”; and `CCN(C[C@H]1N[C@@](CC)(C(=O)OC)[C@H]2C(=O)N(Cc3ccccc3)C(=O)[C@@H]12)S(=O)(=O)c1ccccc1`, with “inactive”. Then `Cc1ccc(S(=O)(=O)NCc2cn3ccsc3n2)c(C)c1`, with -20.8 (active); and `S=C(NCCc1ccccc1)N1CCn2cccc2C1c1ccncc1` (stereo unspecified), with “inactive”; and `Cc1ccc(OCCC(=O)Nc2ccc(S(=O)(=O)Nc3nccs3)cc2)cc1`, with “inactive”. Consider `Cn1c(SCC(=O)N2CCCC2)nnc1-c1cccs1`, for which the B-score entry is “inactive”. As to `Cc1cccc(-c2c(NC(=O)c3ccco3)oc3ccc(Cl)cc3c2=O)c1`, the B-score result is “inactive”. Then `Cc1ccc(NC(=O)CCCNC(=O)c2ccc(Cl)cc2)cc1S(=O)(=O)N1CCOCC1`, with “inactive”; and `COc1cccc(-n2c(=S)sc3c(=O)n(-c4ccccc4OC)c(SCC4OCCO4)nc32)c1`, with “inactive”; and `Cn1nc(-c2ccc(Cl)cc2)c2cc(C(=O)NCc3ccco3)sc21`, with -13.2 (active). Then `O=C(CS(=O)(=O)Cc1ccccc1)Nc1cccnc1`, with “inactive”. Consider `COc1ccc(-n2c(O)c(C=NCC(c3ccco3)N3CCCC3)c3ccccc3c2=O)cc1OC` (stereo unspecified), for which the B-score entry is “inactive”.

On to `N#Cc1cccc(NC(=O)COC(=O)c2ccccc2C(=O)c2ccc(Cl)c([N+](=O)[O-])c2)c1`, for which the B-score was -11.8 (active). Then `CC(NC(=O)Cn1cc(C(F)(F)F)cc(Cl)c1=O)c1ccccc1` (stereo unspecified), with “inactive”; and `Oc1ccc(-c2nc3ccccc3nc2-c2ccc(O)cc2O)c(O)c1`, with “inactive”; and `Cc1cc(Br)ccc1NC(=O)c1cnc(N2CCN(c3ccccn3)CC2)c2ccccc12`, with “inactive”. Then `O=C(OCN1C(=O)c2ccccc2C1=O)/C(=C\c1ccco1)NC(=O)c1ccccc1`, with “inactive”.

As for `CCCNC(=O)CSc1nc(Cc2ccccc2)nc2ccccc12`, the B-score entry was “inactive”. Then `COc1cc(Cl)c(S(=O)(=O)N2CCN(Cc3ccc4c(c3)OCO4)CC2)cc1Cl`, with -11.5 (active). Then `O=C(CNS(=O)(=O)c1ccccc1)NCC(=O)OCc1ccccc1F`, with “inactive”; and `Cc1ccc(OCC(=O)c2cc(C)n(Cc3ccco3)c2C)c([N+](=O)[O-])n1`, with “inactive”. In the case of `Cn1cc(Cl)c(C(=O)NNC(=S)Nc2cccc(Cl)c2)n1` it was “inactive”; in that of `COC(=O)c1ccc(COC(=O)C2CCN(S(=O)(=O)c3c(Cl)cccc3Cl)CC2)o1`, -10.8 (active).

In the case of `CCC(C)Sc1nc2c(c(=O)[nH]c(=O)n2C)n1CC(O)COc1cccc2ccccc12` (stereo unspecified), the B-score result is “inactive”.

On to `O=C(Oc1ccccc1C(=S)N1CCCCC1)c1cc([N+](=O)[O-])cc([N+](=O)[O-])c1`, for which the B-score result is “inactive”. In the case of `CC1CN(CCOc2ccccc2[N+](=O)[O-])CC(C)O1` (stereo unspecified) it was “inactive”; in that of `Cc1nc2cccnc2nc1C`, “inactive”. Then `CCOc1ccc(C(C)=O)cc1COC(=O)c1cnc(Cl)c(Cl)c1`, with “inactive”; and `COC(=O)c1cc(NC2c3ccccc3C(=O)N2c2ccc(Cl)cn2)cc(C(=O)OC)c1` (stereo unspecified), with -10.8 (active).

As to `COc1cccc(CN(C)CC(O)COC(c2ccccc2)c2ccccc2C)c1` (stereo unspecified), the B-score is -12.7 (active). For the molecule `CSc1cccc(NC(=S)N(Cc2ccccc2)Cc2ccccn2)c1`, the B-score result is “inactive”. Then `CC(Sc1nc2ccccc2c(=O)n1Cc1ccco1)C(=O)c1ccccc1` (stereo unspecified), with -8.93 (active); and `O=C(c1cc(COc2cccc(C(F)(F)F)c2)on1)N1CCSCC1`, with “inactive”. Regarding `CC(Oc1ccccc1[N+](=O)[O-])C(=O)N/N=C/c1ccoc1` (stereo unspecified), the B-score result was “inactive”.

For the molecule `CCCNC(=O)c1ccc(N2CCC3(CC2)CC(c2cccc(Br)c2)=NO3)c(NC(=O)c2ccco2)c1`, the B-score result is “inactive”. Then `COC(=O)c1ccc(-n2cnc3ccccc32)nc1`, with “inactive”; and `CC1CCN(S(=O)(=O)c2ccc(NC(=O)C3CC(=O)N(c4ccccc4)C3)cc2)CC1` (stereo unspecified), with “inactive”.

As to `CCCn1nnc(NC(=O)COc2ccc(CC)cc2)n1`, the B-score result was “inactive”. Then `COc1ccccc1N1CCN(c2ccc([N+](=O)[O-])nc2)CC1`, with “inactive”; and `O=S(=O)(O)CCN1CCOCC1`, with “inactive”. For the molecule `CN(CC(=O)Nc1ccc(S(=O)(=O)N2CCCC2)cc1)Cc1ccc(Cl)c(Cl)c1`, the B-score result is “inactive”.

In the case of `COc1ccc(OC)c(NC(=O)c2sc3nc(C)cc(C)c3c2N)c1`, the B-score result is “inactive”. Then `CCC(C)(C)NC(=O)/C=C/c1cc(OC)c(OC)c(S(=O)(=O)N2CCc3ccccc32)c1`, with “inactive”; and `O=C(CCNS(=O)(=O)c1ccccc1C(F)(F)F)NCc1ccc2c(c1)OCO2`, with “inactive”. `COc1ccc(C(=O)c2c3ccc([N+](=O)[O-])cc3[n+]([O-])n2CCCN)cc1`: the B-score entry is “inactive”. In the case of `Cc1ccccc1C(OCC(O)CN1CCCCC1CCO)c1ccccc1` (stereo unspecified) it was “inactive”; in that of `COc1ccccc1-n1c(=S)[nH]c2c(sc(=S)n2-c2ccc(C)cc2C)c1=O`, “inactive”; in that of `Cc1ccc(CSc2nsc(C)c2C#N)cc1`, “inactive”. Consider `CC(C)OCCCNC(=O)c1ccc(C2SCC(=O)N2Cc2ccco2)cc1` (stereo unspecified), for which the B-score entry was “inactive”.

Turning to `C=CCNC(=O)C1CC2c3ccccc3C1c1ccccc12` (stereo unspecified), the B-score result is “inactive”. Then `O=C(O)C(CCc1ccccn1)c1ccccc1` (stereo unspecified), with “inactive”. Then `O=C(Nc1cccc(S(=O)(=O)Nc2ccc(Cl)cc2)c1)c1ccc2c(c1)OCCO2`, with -9.14 (active). For the molecule `Cc1cccc2c1-c1sc(C(=O)NCCCN3CCc4ccccc4C3)cc1CO2`, the B-score is -9.55 (active). In the case of `FC(F)(F)c1cc(-c2cccs2)nc(NCc2ccco2)n1` it was “inactive”; in that of `Cc1nnc(C)c2c(C)n(N)c(C)c12`, “inactive”; in that of `Cc1nn(C)c(Oc2ccc(Cl)cc2)c1C=O`, “inactive”. Then `COC(=O)C1=C(C(=O)OC)C(c2cc([N+](=O)[O-])ccc2O)c2sc(=O)[nH]c2S1` (stereo unspecified), with “inactive”; and `CC(=O)c1ccccc1OCc1ccc(C(=O)c2ccccc2)cc1`, with -15.7 (active); and `COC(=O)c1ccccc1N=Nc1c(C)[nH][nH]c1=O`, with “inactive”. Then `O=C(Nc1cc(=O)[nH]c2ncnn12)c1ccccc1Cl`, with “inactive”; and `CSc1cccc(NC(=O)C2CCCN2S(=O)(=O)c2ccc3c(c2)CCC(=O)N3)c1` (stereo unspecified), with “inactive”.
